# In PubChem BioAssay (NCATS):
# Records with an inconclusive call do not appear. Entries that show only a call come without a potency. The source made the active and inactive calls. Calls follow the shape of the dose curve; as a rule, active = well fitted cell-killing curve with a large enough effect; inconclusive = small, poorly fitted or top-dose-only effect; inactive = flat fitted curve, though single readings scatter.
# Experiment: Cell Viability - LYMP2-026 (AID 989); also: nearly all actives have a fitted effect of over 50% in size
# Conditions: LYMP2-026 lymphoblastoid cell viability, qHTS; series mostly up to 92.2 µM
# Excerpt: NIH Chemical Genomics Center [NCGC]
# NIH Molecular Libraries Screening Centers Network [MLSCN]
# National Institutes of Environmental Health Sciences [NIEHS]
# National Toxicology Program [NTP]
# We have developed a 1536-well cell-based assay for quantitative high throughput screening (qHTS) against a number of cell lines to determine in vitro cytotoxicity of small molecules. This particular assay uses a human lymphoblastoid cell line (LYMP2-026) purchased from Coriell Institute for Medical Research.
# NCGC Assay Protocol Summary:
# The CellTiter-Glo luminescent cell viability assay (Promega) is a homogeneous method to measure the number of viable cells in culture. The end point readout of this assay is based on quantitation of intracellular ATP, an indicator of metabolic activity, using the luciferase reaction. Luciferase catalyzes the oxidation of beetle Luciferin to oxyluciferin and light in the presence of ATP. The luminescent signal is proportional to amount of ATP present.
# Using the CellTiter-Glo luminescent cell viability assay, the amount of cellular ATP was measured in the lymphoblastoid cell line with complete culture medium following compound treatment for 24 hours. The assay was performed in opaque white Kalypsys 1536-well plates. In the screen, tetraoctylammonium bromide was used as positive control. Library compounds were measured for their ability to cause acute toxicity in the cell line, as reflected by a decrease in intracellular ATP levels, in a concentration-dependent manner. […] AC50 values were determined from concentration-response data modeled with the standard Hill equation.
# qHTS protocol for CellTiter Glo lymphoblastoid cellular assay
# [Step] [Parameter] [Value] [Description]
# 1. Reagent; 5 uL; 2500 lymphoblastoid cells/well
# 2. Time; 5 hr; 37 C incubation
# 4. Controls; 23 nL; Tetraoctylammonium bromide 6.4pM to 92 uM
# 5. Time; 24 hr; 37 C incubation
# 6. Reagent; 5 uL; CellTiter Glo reagent
# 7. Time; 30 min; Room Temperature
# 8. Detection; Luminescence; Viewlux plate reader
# Keywords: cell viability, cytotoxicity, lymphoblastoid cell line, luminescence, NTPHTS, NTPHTS_NCGC, NIEHS, DSSTox, MLSMR, MLSCN, NIH Roadmap, qHTS, NCGC
# Potency is read from the fitted curve at half-maximal effect.
row,Structure (SMILES),Potency
1,CC[C@H](C)C(=O)O[C@H]1C[C@@H](C)C=C2C=C[C@H](C)[C@H](CC[C@@H]3C[C@@H](O)CC(=O)O3)[C@H]21,inactive
2,CCc1cc(C(N)=S)ccn1,inactive
3,C[C@]12C=CC(=O)C=C1CC[C@@H]1[C@@H]2C(=O)C[C@@]2(C)[C@H]1CC[C@]2(O)C(=O)CO,inactive
4,NC(N)=NC(N)=NCCc1ccccc1,inactive
5,CN(C)c1ccc(C(=C2C=CC(=[N+](C)C)C=C2)c2ccc(N(C)C)cc2)cc1,2510 nM (active)
6,Cc1ncc([N+](=O)[O-])n1CCO,inactive
7,Cc1ccnc2c1NC(=O)c1cccnc1N2C1CC1,inactive
8,Cc1nnc(NS(=O)(=O)c2ccc(N)cc2)s1,inactive
9,Cc1cc(NS(=O)(=O)c2ccc(N)cc2)no1,inactive
10,CC1=NN(c2ccccc2)C(=O)C1,inactive
11,NNC(=O)c1ccncc1,inactive
12,O=C(N[C@H](CO)[C@H](O)c1ccc([N+](=O)[O-])cc1)C(Cl)Cl,inactive
13,O=C(O)c1cc(=O)[nH]c(=O)[nH]1,inactive
14,Cc1noc(NS(=O)(=O)c2ccc(N)cc2)c1C,inactive
